In the library only some 12% were active in any assay of this set; here they are far more common.
Sfp inh – Sfp phosphopantetheinyl transferase inhibition | 3.5% of 310,000 active | Q9F4F7 | Potency, µM, most hits filed as inhibitors | Biochemical Sfp PPTase activity, qHTS;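 also: the enzyme is Sfp with the accession as filed and its product quenches rhodamine fluorescence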
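After 15 min at room temperature with compound, 15 nM Sfp received 5 uM rhodamine-CoA plus 12.5 uM BHQ-2-ybbR (50 mM Hepes pH 7.6, 10 mM MgCl2). Rate came from the fluorescence difference over 30 min, ex 525/em 598 nm.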
BAZ2B inh – inhibitors of human BAZ2B bromodomain; Potency, µM (titrated, usually from 114 µM), actives largely listed as inhibitors; Q9UIF8; 4.4% of 360,000 active; AlphaScreen BAZ2B-H3K14Ac peptide displacement; also: nearly all actives have a fitted effect of over 60% in size
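Complex of BAZ2B and biotin-H3K14Ac (50 nM apiece) forms over 30 min at RT, then faces library compounds up to 110 uM for another 30 min; AlphaScreen beads added, 20 min dark incubation, luminescence read.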
JMJD2A Tudor – JMJD2A Tudor domain (human) inhibition | AlphaScreen JMJD2A-Tudor / H3K4me3 peptide binding | AID 504339 | 4.4% of 390,000 active | Potency, µM (doses to about 114 µM), hits mostly inhibitors | O75164; also: nearly all actives have a fitted effect of over 50% in size
HP1b chromo inh – blocks HP1-beta chromodomain binding to methylated histone tails; Potency, µM (series often up to 114 µM), usual class: inhibitors; AID 540317; 0.56% of 390,000 active; P83916; AlphaScreen HP1-beta / biotin-H3K9me3 peptide binding; also: nearly all actives have a fitted effect of over 70% in size
Target sequence (P83916 whole entry, looked up): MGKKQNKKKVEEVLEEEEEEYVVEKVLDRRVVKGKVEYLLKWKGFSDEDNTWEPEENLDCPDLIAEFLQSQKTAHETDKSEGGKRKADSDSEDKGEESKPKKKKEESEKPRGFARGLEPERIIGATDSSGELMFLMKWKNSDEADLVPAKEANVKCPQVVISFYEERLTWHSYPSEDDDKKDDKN
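Compound inhibition of the preformed complex between 50 nM HP1-beta and 50 nM biotinylated H3K9me3 peptide was read by AlphaScreen. Buffer was PBS pH 7.4 with 0.01% Tween-20. Incubations ran 30 min at room temperature, with 10 ug/mL donor/acceptor beads.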
L3MBTL1 inh – L3MBTL1 (human) inhibition; AlphaScreen L3MBTL1–H3K9me1 peptide binding; Potency, µM (doses to about 57.1 µM), most hits filed as inhibitors; 0.66% of 230,000 active; AID 485360; also: nearly all actives have a fitted effect of over 60% in size
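AlphaScreen proximity signal between nickel-chelate acceptor and streptavidin donor beads (final 10 ug/mL) reports binding of 50 nM L3MBTL1 to 75 nM biotin-H3 K9me1 peptide; complex incubated with compounds 30 min at room temperature; cefsulodin titration as control.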
G9a block – blocks human histone lysine methyltransferase G9a; G9a H3K9 monomethylation, AlphaScreen, 2 h; Potency, µM (top dose mostly 102 µM), actives largely listed as inhibitors; 8.8% of 350,000 active; AID 504332; Q96KQ7; also: nearly all actives have a fitted effect of over 75% in size
Target sequence (Q96KQ7 913-1193 limits assumed): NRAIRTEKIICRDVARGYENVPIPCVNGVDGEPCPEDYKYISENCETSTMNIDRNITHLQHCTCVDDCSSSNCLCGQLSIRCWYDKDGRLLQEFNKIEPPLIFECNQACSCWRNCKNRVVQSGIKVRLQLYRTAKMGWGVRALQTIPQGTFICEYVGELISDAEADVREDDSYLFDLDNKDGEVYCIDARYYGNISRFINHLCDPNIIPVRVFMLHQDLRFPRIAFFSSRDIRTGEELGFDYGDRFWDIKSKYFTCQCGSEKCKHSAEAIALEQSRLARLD
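Readings reflect AlphaScreen signal from monomethyl-H3K9 antibody detection. HMT at 20 nM; substrate b-H3K9 500 nM; cofactor SAM 20 uM; 2 h RT reaction; compounds tested as titrations in qHTS with 15 min preincubation.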
Large screens that a line does not name were inactive. Calls follow the shape of the dose curve; as a rule, active = well fitted curve in the direction sought with a large enough effect; inconclusive = small, poorly fitted or top-dose-only effect, or another doubt; inactive = no such curve, though single readings can be large; an effect the other way counts as inactive or inconclusive.

COc1ccc(Cl)cc1NC(=O)C1CCN(c2ncnc3c2nc2n3CCCCC2)CC1	none (no result: Sfp inh, L3MBTL1 inh)
CNC(=O)Cn1nc(C)c(S(=O)(=O)N2CCOCC2)c1C	none (no result: Sfp inh, BAZ2B inh, G9a block)
C[C@H](NC(=O)c1nc[nH]c1C(=O)N[C@@H](Cc1ccccc1)C(=O)OCc1ccccc1)C(=O)OCc1ccccc1	none (no result: G9a block)
COc1ccc(NC(=S)NCC(c2ccco2)N2CCCC2)cc1 (stereo unspecified)	none (no result: L3MBTL1 inh)
O=[N+]([O-])c1ccc(Cl)c(/C=N/N2CCN(c3ccccc3)CC2)c1	BAZ2B inh 11µM, JMJD2A Tudor 10µM, HP1b chromo inh inconclusive, G9a block 32µM
O=C(NCc1cccnc1)c1ccc(Cl)c(S(=O)(=O)Nc2ccccc2C(=O)NCc2cccnc2)c1	BAZ2B inh inconclusive, G9a block 44.7µM
COc1ccc(-c2c(C)nn3c(C(F)(F)F)cc(-c4ccccc4)nc23)cc1OC	BAZ2B inh inconclusive, JMJD2A Tudor inconclusive, G9a block inconclusive (no result: Sfp inh, L3MBTL1 inh)
O=C1NCCN(CC2CCN(CCc3ccc(Cl)c(Cl)c3)CC2)C1=O	JMJD2A Tudor 79.4µM (no result: Sfp inh, BAZ2B inh, L3MBTL1 inh, G9a block)
CCN1C(=O)/C(=C/c2ccc(C)s2)SC1=Nc1ccc(OC)cc1	BAZ2B inh inconclusive, JMJD2A Tudor inconclusive, G9a block inconclusive
Oc1ccc2ccccc2c1C=NC1CCCCC1	BAZ2B inh inconclusive, G9a block 8.9µM (no result: L3MBTL1 inh)
CC(C)c1ccc(S(=O)(=O)N2CCCCC2)cc1	none (no result: BAZ2B inh, L3MBTL1 inh)
COc1cccc(CN2CCNC(=O)C2CC(=O)NCc2cc(C(C)C)no2)c1 (stereo unspecified)	G9a block 50µM
Cn1c(SCC(=O)c2ccccc2)nnc1-c1cnccn1	Sfp inh inconclusive, BAZ2B inh inconclusive, JMJD2A Tudor 25µM, HP1b chromo inh inconclusive, G9a block 20µM
COc1cc(NC(=O)NCCn2nnc3cc(S(=O)(=O)N(C)C)ccc32)cc(OC)c1OC	none (no result: Sfp inh, L3MBTL1 inh)
COc1ccc(CN2CCN(CCCc3ccccc3)CC2)c(OC)c1	BAZ2B inh 32µM, G9a block 4µM (no result: JMJD2A Tudor, HP1b chromo inh, L3MBTL1 inh)
O=C(Nc1ccc(N2CCN(Cc3ccccc3)CC2)cc1)c1ccco1	JMJD2A Tudor inconclusive, G9a block 79µM (no result: L3MBTL1 inh)
C=CCn1c(C)cc(-c2csc(NCC)n2)c1C	Sfp inh inconclusive, BAZ2B inh 39.8µM, JMJD2A Tudor 50.1µM, HP1b chromo inh inconclusive, G9a block 15.8µM (no result: L3MBTL1 inh)
Clc1cccc(-n2ncc3c(NC4CCCCC4)ncnc32)c1	none (no result: Sfp inh, L3MBTL1 inh)
O=C(Nc1ncnc2nc[nH]c12)c1ccccc1	none (no result: Sfp inh, BAZ2B inh, L3MBTL1 inh, G9a block)
Cc1nn(-c2ccccc2)c(C)c1/C=N/N1CCN(c2ccccc2)CC1	BAZ2B inh inconclusive, JMJD2A Tudor 20µM, G9a block inconclusive
CC(=O)NCCNc1ncncc1-c1ccccc1CN(C)C	none (no result: BAZ2B inh, JMJD2A Tudor, HP1b chromo inh, L3MBTL1 inh)
CCOc1ccc(-n2c(C)cc(C(=O)NS(=O)(=O)c3ccc(C)cc3)c2C)cc1	G9a block inconclusive
O=C(NNc1nc(-c2ccccc2)cs1)c1cccs1	Sfp inh inconclusive, BAZ2B inh inconclusive
CC(=O)Nc1ccc(S(=O)(=O)Oc2ccc(C(=S)N3CCC(O)CC3)cc2)cc1	Sfp inh 56µM, G9a block 18µM
Cc1ccc(Cl)cc1NC(=O)C[n+]1ccc(Cc2ccc([N+](=O)[O-])cc2)cc1	Sfp inh 45µM, JMJD2A Tudor inconclusive, G9a block 25µM (no result: L3MBTL1 inh)
Cc1ccc(N(CC(=O)N2CCOCC2)S(=O)(=O)c2ccccc2)cc1	none
COc1ccc(C2C(C(=O)c3ccc(C)o3)=C(O)C(=O)N2Cc2cccnc2)cc1OC (stereo unspecified)	JMJD2A Tudor 20µM, G9a block 50µM (no result: L3MBTL1 inh)
Cc1cc(O)ccc1NS(=O)(=O)c1ccc2c3c(cccc13)C(=O)N2	none (no result: L3MBTL1 inh)
OCCCc1nc2n(n1)C(c1ccccc1Cl)C=C(c1cccs1)N2 (stereo unspecified)	Sfp inh 50µM, G9a block inconclusive
Cc1cc(N2CCN(C)CC2)nc2ccc(NC(=O)Nc3cccc(Cl)c3)cc12	G9a block inconclusive (no result: Sfp inh, L3MBTL1 inh)
